Measured values as given in PubChem BioAssay (Tox21).
Where “and” joins values, the source holds several entries; their conditions need not be identical. Equal values may be shown once. Records with an inconclusive call do not appear. Where a structure was tested more than once in an assay, its records may differ in their call. Calls of active or inactive are those of the source. Unless noted, the call rests on the fitted dose curve; in most records, active means well fitted curve in the direction sought with a large enough effect in the repeat runs; inconclusive means weak or mixed curves; inactive means no such curve, though single readings can be large; an effect the other way counts as inactive or inconclusive.

What was measured:
[1] = Human pregnane X receptor (PXR) small molecule agonists, qHTS cell viability counter screen (AID 1346977); further: nearly all actives have a fitted effect of over 50% in size; further: potency means the concentration at half of the fitted maximal effect
How it was run: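 Readout is CellTiter-Fluor fluorescence from PXR-Luc HepG2 cells. Plated cells rested 5hr, then were treated with compounds for 24hr at 37C and 5% CO2, with reagent present during the last hour.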

[2] = Caspase-3/7 induction in HepG2 cells by small molecules, qHTS assay (AID 1346978); further: nearly all actives have a fitted effect of over 15% in size; further: potency means the concentration at half of the fitted maximal effect
How it was run: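 Caspase-3/7 induction was measured by Caspase-Glo 3/7 luminescence (30 min, room temperature) after a 17 hr compound exposure of wild-type HepG2 cells seeded at 2,000 per well and pre-incubated 5 hr.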

[3] = Caspase-3/7 induction in CHO-K1 cells by small molecules, qHTS cell viability counter screen (AID 1346979); further: nearly all actives have a fitted effect of over 35% in size; further: potency means the concentration at half of the fitted maximal effect
How it was run: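 To flag cytotoxic compounds, treated CHO-K1 wild-type cells were given CellTiter-Fluor at 16hr and read fluorescently after 1hr at 37C; the caspase-3/7 luminescence was measured in these same wells.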

[4] = Caspase-3/7 induction in CHO-K1 cells by small molecules, qHTS assay (AID 1346980); further: nearly all actives have a fitted effect of over 15% in size
How it was run: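 Luminescent Caspase-Glo 3/7 read (30min, room temperature) quantified apoptosis induction. Cells were wild-type CHO-K1, treated with compound for 17hr at 37 C and 5% CO2.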

[5] = Caspase-3/7 induction in HepG2 cells by small molecules, qHTS cell viability counter screen (AID 1346981); further: nearly all actives have a fitted effect of over 30% in size; further: potency means the concentration at half of the fitted maximal effect; on activity change, negative = cytotoxicity: series mostly up to about 92 µM
How it was run: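 After a 5-hr attachment period at 37 C and 5% CO2, wild-type HepG2 cells received compounds in DMSO. Sixteen hours later CellTiter-Fluor was dispensed and the fluorescent signal quantified after a further hour.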

[6] = target: Nuclear receptor subfamily 1 group I member 2 (Homo sapiens) (UniProt O75469); experiment: Human pregnane X receptor (PXR) small molecule agonists, qHTS assay (AID 1346982); further: nearly all actives have a fitted effect of over 35% in size; further: potency means the concentration at half of the fitted maximal effect
Sequence of Nuclear receptor subfamily 1 group I member 2 (Homo sapiens) (O75469 whole entry, looked up): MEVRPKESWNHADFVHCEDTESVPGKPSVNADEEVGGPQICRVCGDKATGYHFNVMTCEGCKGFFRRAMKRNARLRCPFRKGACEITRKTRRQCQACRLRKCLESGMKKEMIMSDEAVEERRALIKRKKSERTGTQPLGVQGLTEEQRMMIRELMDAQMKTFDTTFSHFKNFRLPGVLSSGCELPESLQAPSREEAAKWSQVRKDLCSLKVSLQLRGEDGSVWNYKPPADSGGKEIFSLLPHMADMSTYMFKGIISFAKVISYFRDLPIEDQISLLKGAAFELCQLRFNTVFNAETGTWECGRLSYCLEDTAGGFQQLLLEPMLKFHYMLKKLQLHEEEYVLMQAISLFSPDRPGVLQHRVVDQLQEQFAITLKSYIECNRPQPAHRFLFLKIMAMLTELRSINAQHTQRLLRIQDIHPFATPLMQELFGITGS
How it was run: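 Tox21 qHTS; PXR-Luc HepG2; compounds pinned from DMSO; 24 hr, 37 C; ONE-Glo luciferase detection, 30 min room temperature.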

[7] = target: Acetylcholinesterase (Homo sapiens) (UniProt P22303); experiment: Acetylcholinesterase (AChE) small molecule antagonists: colormetric cell-based qHTS assay (AID 1347395; calls by dose curve; further: nearly all actives have a fitted effect of over 30% in size; further: potency means the concentration at half of the fitted maximal effect)
Sequence of Acetylcholinesterase (Homo sapiens) (P22303 whole entry, looked up): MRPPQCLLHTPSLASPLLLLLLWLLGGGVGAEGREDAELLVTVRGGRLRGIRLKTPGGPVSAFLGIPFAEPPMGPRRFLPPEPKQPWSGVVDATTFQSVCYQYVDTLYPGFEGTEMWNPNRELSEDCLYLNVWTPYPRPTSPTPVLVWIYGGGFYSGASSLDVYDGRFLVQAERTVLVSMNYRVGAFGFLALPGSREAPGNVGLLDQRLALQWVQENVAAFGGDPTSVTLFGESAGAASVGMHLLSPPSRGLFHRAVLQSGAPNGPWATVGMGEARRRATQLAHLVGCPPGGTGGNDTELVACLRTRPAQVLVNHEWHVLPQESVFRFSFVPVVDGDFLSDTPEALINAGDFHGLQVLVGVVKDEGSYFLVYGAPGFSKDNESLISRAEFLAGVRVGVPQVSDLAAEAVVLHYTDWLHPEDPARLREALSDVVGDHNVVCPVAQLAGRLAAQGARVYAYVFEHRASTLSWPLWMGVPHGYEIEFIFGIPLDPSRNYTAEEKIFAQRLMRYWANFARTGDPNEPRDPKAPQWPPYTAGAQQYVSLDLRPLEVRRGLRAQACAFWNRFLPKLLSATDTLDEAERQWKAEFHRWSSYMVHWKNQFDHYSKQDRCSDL
How it was run: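 Neuroblastoma line SH-SY5Y supplied the enzyme; cells were preincubated with compound for 30 min at 37 C and 5% CO2. Acetylthiocholine with DTNB was then added for 90 min at 37 C, and thiocholine was measured by colour.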

[8] = target: Nuclear receptor subfamily 1 group I member 2 (Rattus norvegicus) (UniProt Q9R1A7); experiment: Rat pregnane X receptor (rPXR) activation by small molecules, qHTS assay (AID 1346983); conditions: rPXR luciferase reporter cells, One-Glo luminescence, 24 h; max activation: stronger effect = higher value; further: nearly all actives have a fitted effect of over 20% in size
Sequence of Nuclear receptor subfamily 1 group I member 2 (Rattus norvegicus) (Q9R1A7 whole entry, looked up): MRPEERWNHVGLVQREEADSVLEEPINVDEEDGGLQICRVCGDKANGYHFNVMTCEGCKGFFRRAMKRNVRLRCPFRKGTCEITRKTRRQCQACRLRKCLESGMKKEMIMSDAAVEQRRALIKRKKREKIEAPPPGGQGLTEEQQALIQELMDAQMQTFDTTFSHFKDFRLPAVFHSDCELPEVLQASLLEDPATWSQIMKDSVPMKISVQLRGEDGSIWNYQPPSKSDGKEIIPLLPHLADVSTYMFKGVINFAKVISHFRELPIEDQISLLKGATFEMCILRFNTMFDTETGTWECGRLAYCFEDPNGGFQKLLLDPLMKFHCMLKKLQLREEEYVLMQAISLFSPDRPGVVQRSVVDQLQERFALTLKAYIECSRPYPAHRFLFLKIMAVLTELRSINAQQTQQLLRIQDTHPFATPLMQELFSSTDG
How it was run: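 Luminescent readout (One-Glo luciferase, 30 min room temperature) followed 24 hr compound treatment at 37 C of rPXR cells plated 2,000 per well and preincubated 5hr; qHTS format with compounds delivered in DMSO.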

[9] = target: Nuclear receptor subfamily 1 group I member 2 (Homo sapiens) (UniProt O75469); experiment: CYP3A4 induction through human pregnane X receptor (PXR) by small molecules, qHTS assay (AID 1346984); further: nearly all actives have a fitted effect of over 40% in size
How it was run: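 Cells (DPX-2; HepG2 with PXR element plus CYP3A4-promoter luciferase) settled 5hr, then were treated 24hr at 37C. A 3hr, 3uM-final Luciferin-IPA step preceded luminescence measurement with One-Glo.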

[10] = target: Nuclear receptor subfamily 1 group I member 2 (Homo sapiens) (UniProt O75469); experiment: Human pregnane X receptor (PXR) activation by small molecules, qHTS assay (AID 1346985); further: nearly all actives have a fitted effect of over 40% in size
How it was run: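 DPX-2 cells (HepG2 co-transfected with a PXR response element and a CYP3A4-promoter luciferase construct) were seeded at 2,000 per well, rested 5 hr at 37C, then exposed to DMSO-dissolved compounds for 24 hr. Activation was read as luciferase luminescence.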
On the % scale 0 is the no-effect control and ±100 the full control effect.

CCCCn1cc[n+](C)c1 (tested in a mixture with another compound)
inactive: Potency [1] | Potency [2] | Potency [3] | Potency [4] | Potency [5]

[Cl-].[Cl-].[Sn+2]
inactive: Potency [1] | Potency [2] | Potency [3] | Potency [4] | Potency [5]

O=C(CCCCl)c1ccc(F)cc1
inactive: Potency [1] | Potency [2] | Potency [3] | Potency [4] | Potency [5] | Potency [6] | Potency [7]

c1cc[n+]2c(c1)-c1cccc[n+]1CC2
active: Potency [1] 13.3 µM
inactive: Potency [2] | Potency [3] | Potency [4] | Potency [5] | Potency [6] | Potency [7]

Cc1cnc2c(C(=O)O)c(Cl)ccc2c1
inactive: Potency [1] | Potency [2] | Potency [3] | Potency [4] | Potency [5] | Potency [6] | Potency [7]

C#CCO
inactive: Potency [1] | Potency [2] | Potency [3] | Potency [4] | Potency [5] | Potency [6] | Potency [7]

CCCCON=O
inactive: Potency [1] | Potency [2] | Potency [3] | Potency [4] | Potency [5] | Potency [6] | Potency [7]

[Cl][Hg][c]1ccccc1
inactive: Potency [2] | Potency [4] | Potency [6] | Potency [7]
active: Potency [1] 1.54 µM | Potency [3] 486 nM | Potency [5] 12.2 µM

O=c1[nH]c2cc(Cl)ccc2n1C1CCNCC1
inactive: Potency [1] | Potency [2] | Potency [3] | Potency [4] | Potency [5] | Potency [6] | Potency [7]

CC(=O)O.CC(=O)O.CC(=O)O.CC(=O)O.CC(=O)O.CC(=O)O.CC(=O)O.O.O.[Cr].[Cr].[Cr]
inactive: Potency [1] | Potency [2] | Potency [3] | Potency [4] | Potency [5]

CC(=O)[O-].CC(=O)[O-].CC(=O)[O-].[Sb+3]
inactive: activity change, negative = cytotoxicity [1] 2.16% [at 3.27 µM] | caspase activation [2] 1.01% [at 3.27 µM] | activity change, negative = cytotoxicity [3] 4.75% [at 3.27 µM] | caspase-3/7 activation [4] -0.0038% [at 3.27 µM] | activity change, negative = cytotoxicity [5] -0.0636% [at 3.27 µM]

CN(C)C(=S)SSC(=S)N(C)C
inactive: Potency [4] | Potency [6] | max activation [8] -13.9% | Potency [9]
78.5 µM (active) and inactive: Potency [7]
active: Potency [1] 447 nM and 486 nM and 422 nM | Potency [2] 851 nM and 864 nM and 668 nM | Potency [3] 240 nM and 344 nM and 298 nM | Potency [5] 26.9 µM and 19.3 µM and 15 µM

CN1[C@@H]2CC[C@H]1CC(O)C2 (some centres undefined)
inactive: Potency [1] | Potency [2] | Potency [3] | Potency [4] | Potency [5] | Potency [6] | Potency [7]

CC(=O)[O-].CC(=O)[O-].O.O.O.[Pb+2]
inactive: Potency [1] | Potency [2] | Potency [3] | Potency [4] | Potency [5]

ClC1(Cl)C2(Cl)C3(Cl)C4(Cl)C(Cl)(Cl)C5(Cl)C3(Cl)C1(Cl)C5(Cl)C24Cl (centres undefined)
inactive: Potency [1] | Potency [2] | Potency [3] | Potency [4] | Potency [5] | Potency [6] | Potency [7]

CC(C)=CCN1CC[C@@]2(C)c3cc(O)ccc3C[C@@H]1[C@@H]2C
active: Potency [1] 17 µM | Potency [7] 31.2 µM
inactive: Potency [2] | Potency [3] | Potency [4] | Potency [5] | Potency [6]

Cc1cc2c3c(c1)C(c1ccccc1)=N[C@@H](NC(=O)c1ccncc1)C(=O)N3CC2
inactive: Potency [1] | Potency [2] | Potency [3] | Potency [4] | Potency [5] | Potency [7]
active: Potency [6] 13.7 µM

COc1cnc(OC)n2nc(NS(=O)(=O)c3c(OCC(F)F)cccc3C(F)(F)F)nc12
inactive: Potency [1] | Potency [2] | Potency [3] | Potency [4] | Potency [5] | Potency [6] | Potency [7]

NC(=O)C(Cl)Cl
inactive: Potency [1] | Potency [2] | Potency [3] | Potency [4] | Potency [5] | Potency [6] | Potency [7]

O=C(O)CCCCCCNC1c2ccccc2CCc2ccccc21
inactive: Potency [1] | Potency [2] | Potency [3] | Potency [4] | Potency [5] | Potency [6] | Potency [7]

CCN(CC)C(=O)N[C@@H]1C=C2c3cccc4[nH]cc(c34)C[C@@H]2N(C)C1
inactive: Potency [1] | Potency [2] | Potency [3] | Potency [4] | Potency [5]

CC(C)NCC(O)c1ccccc1Cl (centres undefined)
inactive: Potency [1] | Potency [2] | Potency [3] | Potency [4] | Potency [5] | Potency [6] | max activation [8] 1.03% | Potency [9] | Potency [7]

C[N+]1(C)[C@@H]2CC[C@H]1CC(OC(=O)C(CO)c1ccccc1)C2 (some centres undefined)
inactive: Potency [1] | Potency [2] | Potency [3] | Potency [4] | Potency [5] | Potency [6] | max activation [8] 5.17% and -0.275% | Potency [9] | Potency [10] | Potency [7]

NC1CCC(CC2CCC(N)CC2)CC1 (centres undefined)
inactive: Potency [1] | Potency [2] | Potency [3] | Potency [4] | Potency [5] | Potency [6] | Potency [7]

N#CC(C#N)=NNc1cccc(Cl)c1
inactive: Potency [2] | Potency [4] | Potency [6] | Potency [7]
active: Potency [1] 3.86 µM | Potency [3] 3860 nM | Potency [5] 24.3 µM

O=C(N[C@H]1N=C(c2ccccc2F)c2cccc3c2N(CC3)C1=O)c1cc2ccccc2[nH]1
inactive: Potency [1] | Potency [2] | Potency [3] | Potency [4] | Potency [5] | Potency [7]
active: Potency [6] 18.8 µM

CCCCn1cc[n+](C)c1.[Cl][Fe-]([Cl])([Cl])[Cl]
inactive: Potency [1] | Potency [2] | Potency [3] | Potency [4] | Potency [5]

N#Cc1ccc(N(CC(N)=O)CC(F)(F)F)cc1C(F)(F)F
inactive: Potency [1] | Potency [2] | Potency [3] | Potency [4] | Potency [5] | Potency [6] | Potency [7]
